# Results reported in the supplement of paper PMC11417369.
# ± gives the standard deviation of the averaged measurements. Whole data set: some 25,000 sequences, median “ln(normalized median fluorescence intensity)” near 7.9, cut for the highest 2% near 11. The sample holds the highest values, similar sequences and a random draw of the others, so the mix is not that of the screen.
# Tested on: PfAP2-I AP2 domain 3 (GST-tagged)
# Assay: gcPBM binding intensity (ln(normalized median fluorescence intensity)); higher = stronger DNA binding
# How it was run: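 Binding of GST-tagged P. falciparum DNA-binding domains, expressed in E. coli and used at about 25 μg on average, was carried out for 1 h in 1× PBS containing 1% milk, 0.2 mg/ml BSA, 0.5% salmon testes DNA and 0.03% Triton X-100. The target was an Agilent 4 × 180k array of primer-extended double-stranded 36-bp intergenic genomic probes plus negative controls, read with Alexa488 anti-GST antibody at 488 nm. Binding intensity is the highest Masliner-normalised natural-log median intensity across replicate spots of either probe orientation.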
row,Sequence,gcPBM binding intensity (ln)
1,AAATGAATATTCATAGTGCAATATATAAATGAAAAT,11 ± 0.38
2,AATAAATAGATAAGCACACAAGCATATAGACATATA [CACACA_site222],7.72 ± 0.49
3,ATATATTTATAATAGGTGCATATGTTTTATTTTTCC [GTGCAC_site9849],10.1 ± 0.5
4,GCACAAATATATATATATATATATATATATATATAT [GTGCAC_negctrl_site661],9.07 ± 0.54
5,TGAATATTTCTATATACACACATATAAATATAAATA [CACACA_site7593],7.55 ± 0.31
6,AAAAGGAAAATACTAGCACACAATATATAATAAACA [CACACA_site285],7.99 ± 0.49
7,TAGGCGTTTAATAAAAGTACCCACACATATATTATT [XGTACX_site1932],7.68 ± 0.49
8,TTTTACATATACATGTGTACATAACAAAGAATGTTT [XGTACX_site2406],7.88 ± 0.57
9,TATATAGAAAACAAGGCATGCAAATAACAAATTGTG [TGCATGCA_site473],8.32 ± 0.91
10,AATAATCTATATTGTACACACAAAATGGGAAAAAAA [CACACA_site6969],8.11 ± 0.73
11,TTTTCTTTTTGTTCGTGTACACACATGAAATTTATA [XGTACX_site3301],8.78 ± 0.68
12,ATTTATATTAAAAGTGTGCACTTTTTTTTTTTTTTT,9.77 ± 0.085
13,TATAATATTTGGTGCACACAAATTAACAACTGTTTA [CACACA_site3742],11.1 ± 0.39
14,ATATTTATTTATATGTGTACTTATGTTTATATAAAA [XGTACX_site4250],8.02 ± 0.21
15,TTCGCCCTAAATAGAGTGCATTATATATATTAATAT,11.4 ± 0.58
16,AAAAACAAAATTTGGAGTACAGTTATAATATTATTA [XGTACX_site5245],8 ± 0.24
17,GAAAAAATAAAATAAAGTACATAACTATAATAAAAA [XGTACX_site4807],7.9 ± 0.34
18,TTTTTGTTACCTATTGTGCACTTCATATAAATTAAA,11.3 ± 0.35
19,TAGGGATTATACCACACACACATACACATAAATATA [CACACA_site3178],7.86 ± 0.32
20,TATAAATATCTGAATTGTACAGGTGAAAAAAAAAAT [XGTACX_site1867],8.04 ± 0.62
21,TTCTTATTTGTACTAGTGCAATAGAAAATAAATAAA [GTGCAC_site9731],10.9 ± 0.49
22,CATTAATTTAATAAATGTACATAAAATATATATTAT [XGTACX_site8085],7.89 ± 0.36
23,AAGGTAGAAATATGTTGTACGGTTTGGAGGAAGCAA [XGTACX_site1105],8.12 ± 0.49
24,AATAAGTAACAAAATACACACATATAGGTAATTATA [CACACA_site6949],7.62 ± 0.59
25,AAGTATTTTTTTACATGTACATATATATATATATAT [XGTACX_site5065],9.4 ± 0.56
26,CAACAACAAATGAGAAGTACATAAATATTAACAATA [XGTACX_site4625],7.68 ± 0.4
27,ACATAAATATAAACGTGTACATATATAAATATATAT [XGTACX_site7293],8.06 ± 0.26

row,Sequence,gcPBM binding intensity (ln)
1,AAAAAAATTACGCAAGTGCATATAATTTAACAAAAA,9.625 ± 0.007
2,TTAATTAAATATAGGGGTACATATTATATATGTTTT [XGTACX_site3677],7.76 ± 0.42
3,TGTGCATAAATTTATGCACACATAAAAAAAAAAAAA [CACACA_site8954],11.5 ± 0.93
4,AAGCATATTATAAACACACACTGTATAAAGATATAT [CACACA_site6277],7.66 ± 0.67
5,TTATATAATTTAATAGTGCAATTATATTAATTTTTC,9.82 ± 0.42
6,GTATTTCTTTAATATACACACACCAAAACAAAAAAA [CACACA_site579],8.13 ± 0.49
7,ATATAAGAATAAATAGTGCAAAATAAATGATTATTT,10.7 ± 0.33
8,ATATATATGTATACATGTACATATTTTATTATGTGC [XGTACX_site7207],7.9 ± 0.61
9,AACAATATGGATGTATGTACACATATAGAACGTTAT [XGTACX_site7142],7.91 ± 0.72
10,ATGGATTATACGTGCACACATATATACCAATAAATA [CACACA_site4524],11.2 ± 0.22
11,TTTTCTTGATTTTGTAGTACATTTTTACGATATTTT [XGTACX_site63],7.94 ± 0.55
12,GGTATTTATGGACGCGTGCACACACATATGAACAAA,9.9 ± 0.14
13,AAAAAAAAAAAAAAAACACACATAAATAGCTCAAAT [CACACA_site3973],8.78 ± 0.49
14,ATATATCATAAATAAATGAAAATATTTTCTATGTGT [CACACA_negctrl_site689],7.77 ± 0.62
15,TATTTTATATAAAGGTGTACTTATACAAAAATATAT [XGTACX_site7435],8.14 ± 0.28
16,CTTGTGCTTTATAGGGTGCACATTTTGTTTTGGTAA [GTGCAC_site9899],11 ± 0.46
17,TTATTATAATCATTAGTGCATATATTATTTTTATAT,9.795 ± 0.049
18,CTATTTTAATATTTTACACACCATGTAAAATATATA [CACACA_site5732],7.97 ± 0.28
19,ATCGTGTTAAATGTTGTGCACATATAAATTACAAAA [GTGCAC_site9822],10.605 ± 0.007
20,AATTTTTTTTTTAGACGTACAAGAAAAAACAAAAAA [XGTACX_site4990],8.15 ± 0.55
21,AGGTGCAAAAATAAAACATGCAAAAATAAAAATGAA [TGCATGCA_site502],10.9 ± 0.65
22,ATATATATATAAAGTTGTACATTTTTTATTTTTTCA [XGTACX_site7847],9.09 ± 0.16
23,ATATGATCATAAAACACACACACAAAAAAAAAAAAA [CACACA_site1806],7.95 ± 0.75
24,ATCAAAATGTTAAAGATACACACCTAACAAACACAA [CACACA_site955],7.96 ± 0.19
25,TAATTATGCCAACACACACACACACCCAACTAAAAA [CACACA_site8823],8.22 ± 0.25
26,TATATAATAATTTAGAGTACTGATAAAATATTCCAT [XGTACX_site6200],7.55 ± 0.47
27,TTTAGTGAGTTTGTTGTGCACTGAAAAAATTACAAT,11.1 ± 0.18
